Assay [1] in a line: A549 cell viability effects, profiling panel, calcein-AM fluorescence, 48 h, basal (AID 1162). Further: test concentration not given here. The note with it: higher = more signal.
Assay [2] in a line: adipocyte viability effects, profiling panel, cell-based, 3T3-L1 adipocytes, calcein-AM fluorescence, 48 h, basal (AID 1163). Further: test concentration not given here. The note with it: 3T3-L1 adipocytes viability, higher = more signal.
Assay [3] in a line: HepG2 cell viability effects, profiling panel, calcein-AM fluorescence, 48 h, basal (AID 1164). Further: test concentration not given here. The note with it: higher = more signal.
The nature of assay [4]: MM1S cell viability effects, profiling panel, calcein-AM fluorescence, 48 h, basal (AID 1165).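 Further: viability of MM1S multiple myeloma cells under basal unstimulated conditions; test concentration not given here.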 Particulars: higher = more signal.
Assay [5] in a line: basal RPMI8226 viability, no added stimulus, profiling panel, cell-based, calcein-AM fluorescence, 48 h, PK04 Diversity Set (AID 1166).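 Further: cells grown under basal conditions without added stimulus; test concentration not given here.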 The note with it: RPMI8226 myeloma viability, higher = more signal.
Assay [6] can be described thus: basal HepG2 mitochondrial membrane potential changes, profiling panel, cell-based, JC-1 fluorescence, 24 h, 100 nL compound (AID 1167). Further: test concentration not given here. Particulars: higher = more signal.
A short description of assay [7]: basal 3T3-L1 adipocyte mitochondrial potential changes, profiling panel, cell-based, JC-1 fluorescence, 3T3-L1 adipocytes, 24 h, 100 nL compound (AID 1168). Further: test concentration not given here. Particulars: JC-1 mitochondrial fluorescence, higher = more signal, called active from +8 up or from −8 down.
Assay [8] can be described thus: basal RPMI8226 mitochondrial membrane potential changes, profiling panel, cell-based, JC-1 fluorescence, 24 h, 100 nL compound (AID 1169). Further: test concentration not given here. Particulars: RPMI8226 myeloma, JC-1 mitochondrial potential fluorescence, higher = more signal.
Assay [9] in a line: basal MM1S mitochondrial membrane potential changes, profiling panel, cell-based, JC-1 fluorescence, 24 h, 100 nL compound (AID 1170). Further: test concentration not given here. Particulars: higher = more signal.
Assay [10] is described as follows: A549 lung cancer cell viability effects, profiling panel, resazurin fluorescence, 24 h, PK04 Diversity Set (AID 1171). Further: test concentration not given here. The note with it: higher = more signal, called active from +8 up or from −8 down.
The nature of assay [11]: HepG2 liver cancer cell viability effects, profiling panel, resazurin fluorescence, 24 h, PK04 Diversity Set (AID 1172). Further: test concentration not given here. Particulars: higher = more signal. On the technique in general: Resazurin is reduced to fluorescent resorufin, in cell work by metabolically active cells.
Assay [12] in a line: basal S. cerevisiae growth modulation, no modifier, primary screen, OD600, strain BY4716, 24 h, basal condition (AID 1173). The note with it: OD600, 24 h, higher = more signal, called active from +8 up or from −8 down.
Assay [13] is described as follows: MM1S myeloma cell viability, profiling panel, resazurin fluorescence, basal, 24 h, PK04 Diversity Set (AID 1174).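 Further: MM1S multiple myeloma cell line; test concentration not given here.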 Particulars: higher = more signal, called active from +8 up or from −8 down.
Assay [14] has as its target Dihydroorotate dehydrogenase (quinone), mitochondrial (Plasmodium falciparum (isolate 3D7)) (UniProt Q08210). Description: PfDHODH enzyme inhibitors, primary screen, biochemical, C-terminal His tag, absorbance 600 nm (AID 1175).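 Further: recombinant parasite enzyme with a five histidine tag at its C terminus; test concentration not given here.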 The note with it: DCIP absorbance 600 nm, higher = more signal, called active from +8 up or from −8 down.
Assay [15] can be described thus: P. aeruginosa biofilm formation inhibitors, primary screen, strain PAO1, LB-PBS medium, absorbance 600 nm (AID 1176). Further: test concentration not given here. The note with it: P. aeruginosa PAO1 growth/biofilm, A600, 12 h; higher = more signal.
Assay [16] in a line: S. cerevisiae RM11-1a growth modifiers, primary screen, strain RM11-1a, OD600, basal, 24 h (AID 1177).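 Further: cultures grown under basal conditions with no added stressor; test concentration not given here.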 The note with it: OD600, 24 h, higher = more signal, called active from +8 up or from −8 down.
Assay [17] in a line: E. coli acrAB mutant growth effects, primary screen, E. coli filamentation inducers, strain DRC39, OD650, 24 h (AID 1178).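 Further: growth measured as culture turbidity by optical density at 650 nm; test concentration not given here.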 Particulars: higher = more signal, called active from +8 up or from −8 down.
Assay [18] in a line: E. coli acrAB mutant growth effects, primary screen, E. coli filamentation inducers, strain DRC39, OD650, 48 h (AID 1179).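 Further: screen aims at cell division blockers that make cells filament.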 The note with it: E. coli DRC39 delta-acrAB growth, higher = more signal, called active from +8 up or from −8 down.
Assay [19] can be described thus: RPMI8226 myeloma cell viability, profiling panel, resazurin fluorescence, basal, 24 h, PK04 Diversity Set (AID 1180).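 Further: RPMI8826 multiple myeloma cell line at 5000 cells per well; test concentration not given here.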 Particulars: higher = more signal.
Assay [20] has as its target E3 ubiquitin-protein ligase XIAP (Homo sapiens) (UniProt P98170). Kind of assay: XIAP binders, primary screen, biophysical, small-molecule microarray, fluorescence 635 nm (AID 1181).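 Further: score merges 667 nm emission and signal to noise over triplicate slides.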 The note with it: small-molecule microarray binding, higher = more signal.

Activity calls are given as the source filed them. Unless noted, how the calls were made is not given here.

Sequence of E3 ubiquitin-protein ligase XIAP (Homo sapiens) (P98170 whole entry, looked up): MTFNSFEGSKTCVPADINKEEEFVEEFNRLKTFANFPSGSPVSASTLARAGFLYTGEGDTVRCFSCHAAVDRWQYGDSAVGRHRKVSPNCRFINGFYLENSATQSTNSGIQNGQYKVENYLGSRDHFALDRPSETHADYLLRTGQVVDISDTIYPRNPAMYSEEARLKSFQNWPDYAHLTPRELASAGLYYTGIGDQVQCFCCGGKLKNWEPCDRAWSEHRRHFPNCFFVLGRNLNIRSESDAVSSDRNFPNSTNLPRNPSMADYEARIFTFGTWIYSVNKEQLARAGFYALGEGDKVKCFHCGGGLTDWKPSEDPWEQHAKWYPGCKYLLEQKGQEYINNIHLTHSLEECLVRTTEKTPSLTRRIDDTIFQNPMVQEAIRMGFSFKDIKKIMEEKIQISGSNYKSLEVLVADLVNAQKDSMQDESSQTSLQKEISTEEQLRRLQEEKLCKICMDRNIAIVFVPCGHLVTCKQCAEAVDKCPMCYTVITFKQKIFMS
Sequence of Dihydroorotate dehydrogenase (quinone), mitochondrial (Plasmodium falciparum (isolate 3D7)) (Q08210 whole entry, looked up): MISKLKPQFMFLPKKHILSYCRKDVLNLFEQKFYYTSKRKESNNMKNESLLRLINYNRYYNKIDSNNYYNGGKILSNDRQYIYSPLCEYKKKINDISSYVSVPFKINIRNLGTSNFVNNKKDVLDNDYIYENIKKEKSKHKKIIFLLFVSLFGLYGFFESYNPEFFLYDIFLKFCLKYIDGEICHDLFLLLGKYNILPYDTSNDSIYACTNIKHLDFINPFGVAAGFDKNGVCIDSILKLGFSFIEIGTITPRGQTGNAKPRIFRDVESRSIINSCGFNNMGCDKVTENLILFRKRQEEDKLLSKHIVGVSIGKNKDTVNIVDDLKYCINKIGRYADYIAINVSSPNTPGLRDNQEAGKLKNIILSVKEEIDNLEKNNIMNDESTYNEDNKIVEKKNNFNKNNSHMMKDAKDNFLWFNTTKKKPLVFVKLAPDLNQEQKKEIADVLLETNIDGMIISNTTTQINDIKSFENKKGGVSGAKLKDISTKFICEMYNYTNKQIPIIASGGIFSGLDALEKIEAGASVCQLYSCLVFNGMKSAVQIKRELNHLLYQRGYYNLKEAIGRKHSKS

Consider `CC1=C2[C@@H](CCc3ccccc3)OB(O)C[C@@H]2[C@@H]2C(=O)N(Cc3ccccc3)C(=O)[C@@H]2C1`, for which the z-score was -0.261 in assay [1]; -0.351 in assay [2]; -0.932 in [3]; -2.9 in assay [4]; -2.4 in assay [5]; -0.999 in assay [6]. In addition, the z-score in assay [7] was -0.301 (inactive); in [8], 0.49; in [9], 0.821; in assay [10], -0.17 (inactive); in assay [11], -0.819; in [12], -4.86 (inactive). Besides, the z-score in [13] is -0.249 (inactive); in assay [15], 0.118 (inactive); in assay [16], -0.849 (inactive); in [17], -0.204 (inactive); in [18], -0.225 (inactive); in assay [19] it was -0.26. Besides, the composite z-score in [14] is -1.71 (inactive); in assay [20], -0.193.
As for `NCCCCCNC(=O)[C@H]1C[C@H]2C(=O)N3CCC[C@H]3C(=O)N2[C@H]1c1cccc(OCCO)c1`, the z-score is -0.173 in assay [1]; 0.101 in assay [2]; -0.816 in assay [3]; -1.53 in [4]; -0.881 in [5]; 0.37 in [6]. Moreover, the z-score in assay [7] was 0.13 (inactive); in assay [8], 0.113; in [9], -0.503; in [10] it was -0.845 (inactive); in assay [11] it was -1.25; in assay [12], -0.0559 (inactive). Further, the z-score in assay [13] was -0.02 (inactive); in [15], -0.252 (inactive); in [16], -0.132 (inactive); in assay [17], -0.658 (inactive); in [18] it was -1.33 (inactive); in [19], -0.29. In addition, the composite z-score in assay [14] is 0.322 (inactive); in assay [20] it was 0.256.
Consider `COCC(=C=CC[C@H](O)c1ccccc1OCCO)C[C@H](O)c1ccccn1`, for which the z-score in assay [1] was 1.12; in assay [2], 0.381; in assay [3] it was 0.781; in [4], 0.943; in assay [5], 0.139; in [6] it was 1.01. Further, the z-score was -0.443 (inactive) in assay [7]; -0.471 in assay [8]; -1.09 in assay [9]; -0.0836 (inactive) in [10]; 0.839 in assay [11]; -0.329 (inactive) in assay [12]. The z-score in assay [13] was 0.324 (inactive); in assay [15], 0.354 (inactive); in assay [16], -0.115 (inactive); in assay [17] it was 0.696 (inactive); in [18] it was 0.547 (inactive); in [19], -0.543. In addition, the composite z-score was -2.09 (inactive) in assay [14] and -0.102 in assay [20].
As for `CCOC(=O)C[C@H]1[C@H](OC(=O)Cc2ccc3c(c2)OCO3)[C@@H](NC(=O)c2ccc3ccccc3n2)c2cc(OCCCO)ccc2N1C(=O)c1ccc2ccccc2n1`, the z-score was 5.35 in assay [1]; 1.03 in [2]; 1.83 in assay [3]; -1.01 in assay [4]; 0.121 in [5]; 2.81 in [6]. Moreover, the z-score in assay [7] is 0.413 (inactive); in assay [8], 0.362; in assay [9] it was 0.981; in assay [10], -0.387 (inactive); in assay [11], 0.482; in assay [12], -1.22 (inactive). Further, the z-score in assay [13] is -0.145 (inactive); in assay [15], 0.325 (inactive); in assay [16], -2.19 (inactive); in assay [17], 2.08 (inactive); in assay [18], 1.57 (inactive); in assay [19], -0.172. Further, the composite z-score in assay [14] was -0.574 (inactive); in assay [20], -0.0773.
On to `CC(CO)N1C(=O)[C@@H]2[C@H]3C(=O)OCC=C[C@H]3OC23C=CCN(Cn2nnc4ccccc42)C(=O)[C@@H]13` (stereo not given in full), for which the z-score in [1] is -0.671; in [2], -0.948; in [3] it was -0.907; in [4] it was 0.07; in assay [5] it was -0.637; in assay [6], -1.23. For the same molecule, the z-score in [7] is -0.529 (inactive); in assay [8], 0.241; in assay [9], -0.226; in assay [10], -0.382 (inactive); in assay [11], -0.628; in [12], 0.0199 (inactive). Also, the z-score in assay [13] is -0.124 (inactive); in [15], -0.0558 (inactive); in assay [16], -1.27 (inactive); in assay [17] it was -0.11 (inactive); in [18], -0.331 (inactive); in assay [19], -0.35. In addition, the composite z-score is 0.29 (inactive) in [14] and -0.334 in [20].
Consider `N#Cc1ccc(NN2C(C(O)c3ccc(Br)cc3)C=CC3C(=O)N(c4ccccc4)C(=O)C32)cc1` (stereo not given), for which the z-score is 0.647 in assay [1]; 0.0175 in assay [2]; 1.11 in assay [3]; -0.615 in assay [4]; 0.201 in [5]; -0.574 in assay [6]. Further, the z-score in [7] is 0.507 (inactive); in assay [8] it was 0.244; in assay [9], 0.0172; in assay [10], -0.421 (inactive); in assay [11] it was -1.3; in assay [12] it was -3.42 (inactive). The z-score was -0.299 (inactive) in assay [13]; 0.819 (inactive) in assay [15]; -1.85 (inactive) in assay [16]; 0.527 (inactive) in assay [17]; 0.656 (inactive) in assay [18]; -0.0706 in assay [19]. The composite z-score in [14] is -1.03 (inactive); in assay [20], 0.179.
Turning to `CCCCCCCCCC(O)C1C=CC2C(=O)N(c3ccccc3)C(=O)C2N1Nc1cc(OC)c(OC)c(OC)c1` (stereo not given), the z-score in [1] was -1.07; in assay [2], 0.614; in assay [3], -0.777; in assay [4] it was -3.83; in assay [5] it was -4.07; in assay [6], -0.0684. Also, the z-score was 0.783 (inactive) in [7]; -0.994 in assay [8]; -1.21 in [9]; -1.58 (inactive) in [10]; -2.66 in [11]; 0.953 (inactive) in assay [12]. Further, the z-score in [13] was -4.42 (inactive); in assay [15], 0.711 (inactive); in [16] it was 0.27 (inactive); in assay [17], -1.57 (inactive); in assay [18] it was -1.75 (inactive); in assay [19], -4.03. For the same molecule, the composite z-score in [14] is -0.474 (inactive); in assay [20], 0.176.
Regarding `CC(C)N1CC=CC23O[C@@H]4C=CCCOC(=O)C4[C@H]2C(=O)N(CCCO)[C@@H]3C1=O` (stereo not given in full), the z-score in [1] is -0.726; in [2], 1.36; in assay [3] it was 0.292; in assay [4], 0.756; in [5], -0.457; in [6] it was -0.568. Moreover, the z-score was 0.128 (inactive) in assay [7]; -0.303 in assay [8]; -0.438 in assay [9]; 0.446 (inactive) in [10]; 1.12 in [11]; -0.951 (inactive) in assay [12]. The z-score in assay [13] is 0.348 (inactive); in [15], -0.276 (inactive); in [16] it was 0.0977 (inactive); in assay [17], -0.463 (inactive); in assay [18] it was 0.32 (inactive); in [19], -0.114. For the same molecule, the composite z-score was -0.926 (inactive) in [14] and 0.152 in assay [20].
